The campaign covered roughly 2,500 compounds. About 360 (14%) were called active. Only a sample is shown. Unmarked numbers belong to inactive results.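 Rule for the calls: active = signal-lowering compounds whose fitted half-maximal concentration AC50 is no higher than ten times their top tested concentration; inconclusive = flat curve with 30 to 70% inhibition, or poor fit; inactive = flat within 30%, signal increase, or AC50 above limit.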
Assay: non-specific inhibitors of H2O2 luminol chemiluminescence – biochemical, luminescence, no ALR or DTT, cherry-pick, artefact control for ALR inhibitor project, dose response (AID 540356)
Settings: HRP/H2O2 luminol luminescence counterscreen; series mostly up to 10 µM

| SMILES | AC50 |
| --- | --- |
| O=C(Nc1ccccc1N1CCCC1)c1cccnc1 | inactive |
| COc1cc(/C=N/NC(=O)CCN2CCCCC2)ccc1O | 8.16 µM (active) |
| CCCn1c(CCC(=O)O)ccc1-c1cccs1 | inactive |
| Clc1c(CSc2nc3ccccc3o2)nc2ccccn12 | inactive |
| Cc1cc(C(=O)Nc2nnc(-c3ccccc3)s2)no1 | inactive |
| COc1cc(-c2csc(CCn3nc(C)cc3C)n2)cc(OC)c1OC | inactive |
| Cc1ccc(S(=O)(=O)Nc2ccc(O)c(Sc3ncn[nH]3)c2)cc1 | 10.4 µM (active) |
| Cc1cc(C)cc(N2C(=O)CSC2c2ccccn2)c1 (configuration not stated) | inactive |
| Cc1ccc(Nc2c(-c3ccccc3O)nc3ncccn23)cc1 | inactive |
| O=C(N/N=C\c1cccc(Cl)c1)c1ccc(Cn2cccn2)o1 | inactive |
| C/C(=N\Nc1ccc(C(=O)O)cc1)c1ccc(Br)cc1 | inactive |
| Cc1c(Br)c(=O)oc2c(Br)c(O)c(O)cc12 | 7.79 µM (active) |
| COc1cccc(/C=N/NC(=O)CNC(=O)c2ccncc2)c1O | inactive |
| O=C(CN1CCN(c2ccc(O)cc2)CC1)Nc1ccc(S(=O)(=O)N2CCCC2)cc1 | inactive |
| Cc1nnc2sc(SCc3cccc(Cl)c3)nn2c1=O | inactive |
| S=c1[nH]nc(-c2ccco2)n1/N=C/c1ccccc1 | inactive |
| COc1ccc(-c2n[nH]c(C)c2-c2ccccc2OC)c(O)c1 | inactive |
| O=c1cc(-c2cccc([N+](=O)[O-])c2)[nH][nH]1 | inactive |
| COc1cc(/C=N/Nc2nc(=O)[nH]nc2C)ccc1O | inactive |
| S=c1[nH]cc(-c2ccccc2)[nH]1 | inactive |
| Nc1ccc2nc(COc3ccccc3)[nH]c2c1 | inactive |
| Cc1cc(-c2n[nH]c(=S)n2/N=C/c2ccc(Cl)c([N+](=O)[O-])c2)n[nH]1 | inactive |
| O=C(Nc1nnc(-c2cccnc2)o1)c1cccc([N+](=O)[O-])c1 | inactive |
| CC(C)=NNc1nc(-c2ccccc2)cs1 | inactive |

| SMILES | AC50 |
| --- | --- |
| COc1ccc(C2CC(c3ccccc3)=NN2c2ccccc2)c(C(=O)O)c1OC (configuration not stated) | inactive |
| C/C(=N\NC(=O)c1cccc(N/N=C(\C)c2ccncc2)c1)c1ccncc1 | inactive |
| COc1cc(/C=C2\SC(=Nc3ccccc3OC)NC2=O)ccc1O | inactive |
| COc1ccc(C2SCC(=O)N2c2ccc(F)cc2)cc1 (configuration not stated) | inactive |
| Oc1cc2c(cc1O)C(c1ccccc1)CNCC2 (configuration not stated) | 4.68 µM (active) |
| NNc1nc2ccc(F)cc2s1 | inactive |
| CC(C)C1C(C#N)=C(N)Oc2n[nH]c(-c3cccs3)c21 (configuration not stated) | inactive |
| CCN(CC)CCCN(C(=O)c1cccc(C)c1)c1nc(-c2ccc(OC)cc2)cs1 | inactive |
| COc1ccc(-c2n[nH]c(=S)n2-c2ccc(C)cc2)cc1OC | inactive |
| Nc1ccc2nc(NC(=O)C3CCCCC3)sc2c1 | inactive |
| COc1ccccc1N1CCN(CCc2n[nH]c(=S)n2-c2ccccc2)CC1 | inactive |
| Nn1c(Nc2ccccc2)nc2sc3c(c2c1=O)CCCC3 | inactive |
| COc1cc(/C=N/N2C(C)CCCC2C)cc(Br)c1O (configuration not stated) | inactive |
| COc1ccc(CC(=O)N2CCN=C2SCc2ccc([N+](=O)[O-])cc2)cc1 | inactive |
| CCN(CC)c1ccc(/C=N/NC(=O)c2ccco2)c(O)c1 | inactive |
| COc1ccccc1NC(=O)Nc1ncccc1C | inactive |
| Cc1ccc(C(=O)Nc2cccc([N+](=O)[O-])c2)cc1S(=O)(=O)Nc1ccc(C(=O)O)cc1 | inactive |
| C=CCn1c(-c2cccc([N+](=O)[O-])c2)n[nH]c1=S | inactive |
| Oc1ccc(/C=N/n2c(COc3ccccc3)n[nH]c2=S)cc1O | inactive |
| S=c1[nH]nc(-c2ccco2)n1C1CCCCC1 | inactive |
| CN(C)c1ccc(NC(=O)CCn2c(=S)oc3ccccc32)cc1 | inactive |
| c1ccc(NNC2=NCCCCC2)cc1 | 6.06 µM (active) |
| Cc1ccc(NC(=O)CN(c2ccc3c(c2)OCO3)S(=O)(=O)c2c(C)n[nH]c2C)cc1 | inactive |
| O=c1cc(-c2ccccc2)[nH]c2[nH]n(-c3ccccc3)c(=O)c12 | inactive |

| SMILES | AC50 |
| --- | --- |
| Cc1ccc(CN2CCSc3ccc(C(=O)NCCCN4CCN(C)CC4)cc32)cc1 | inactive |
| O=C(O)c1cc(O)ccc1NC(=O)c1cccc2ccccc12 | inactive |
| O=C(Cn1cnc2ccccc21)N/N=C/c1ccccn1 | inactive |
| O=C(O)c1ccc(CSc2nc3ccc(NC(=O)c4ccccc4C(=O)O)cc3s2)cc1 | inactive |
| COc1ccc(-c2nc(=S)[nH][nH]2)cc1 | 2.94 µM (active) |
| CC(=O)Nc1ccc(S(=O)(=O)Nc2ccc(Nc3ccccc3)cc2)cc1 | inactive |
| COc1ccc(N=C2C(=O)Nc3ccccc32)cc1 | inactive |
| O=C(NNc1nc2ccccc2s1)c1ccccc1F | 5.35 µM (active) |
| CCc1c(C)c2cc(Cl)c(O)c(CN3CCCCC3)c2oc1=O | inactive |
| COc1ccccc1C(=O)NCCN1CCN(c2ccccc2)CC1 | inactive |
| CC(C)Cc1nc2ccc(N)cc2[nH]1 | inactive |
| CC(C)NS(=O)(=O)c1ccc2c(c1)NCC2 | inactive |
| Cc1ccc(C(=O)NCCSc2snnc2C)cc1 | inactive |
| O=C(NCc1ccccn1)c1ccc2c(c1)N(Cc1ccccc1)CCS2 | inactive |
| COc1cc(/C=N/N2CCCCC2)cc([N+](=O)[O-])c1O | inactive |
| COc1cc(/C=N/NC(=O)c2nc3ccccn3c2C)cc(OC)c1O | inactive |
| COc1ccc(N2CCC(CNC(=O)Nc3ccc(OC)cc3OC)C2)cc1 (configuration not stated) | inactive |
| Oc1ccc(/C=N/N=C/c2ccc(O)cc2)cc1 | inactive |
| COc1cc(/C=N/NC(=O)C2C3CCCCC32C)cc(Br)c1O (configuration not stated) | inactive |
| COc1cc(/C(C)=N/NC(=O)Cc2c(C)[nH][nH]c2=O)ccc1O | 5.67 µM (active) |
| O=C(NNc1cccc(Cl)c1)c1cccnc1Cl | 6.88 µM (active) |
| Cc1c(Cl)c(-c2n[nH]c(=S)n2-c2ccccc2)nn1C | inactive |
| CC(=O)Nc1ccc(-c2csc(NNC(=O)c3ccccc3)n2)cc1 | inactive |
| COc1cccc(NC(=O)CN2CCN(c3ccc(F)cc3)CC2)c1 | inactive |

| SMILES | AC50 |
| --- | --- |
| Cc1cccc2nc(-c3cccnc3)c(Nc3ccccc3)n12 | inactive |
| COc1ccc(C2=CSC3=NNC4(CCCCC4)NN23)cc1 | inactive |
| O=C1CS/C(=N/N=C/c2ccco2)N1Cc1ccc(F)cc1 | inactive |
| CN(C)c1ccc(/C=N/Nc2ccc(-n3ccnc3)nn2)cc1 | inactive |
| CSCC[C@H](NC(=O)N1CCn2c1nc1ccccc12)C(=O)NC1CCCCC1 | inactive |
| Cc1cc(Oc2ncccc2[N+](=O)[O-])c2cc(Cl)ccc2n1 | inactive |
| Cc1nc(SCc2ccc(Cl)c(Cl)c2)ncc1C(=O)O | inactive |
| COc1ccc(OC)c(C2C(C#N)=C(N)Oc3cc(N)ccc32)c1 (configuration not stated) | inactive |
| COc1ccc(CC(=O)N2CCN=C2SCc2cccc([N+](=O)[O-])c2)cc1 | inactive |
| C/C(Cl)=C\Cn1c(Nc2ccccc2)nc2c1c(=O)n(C)c(=O)n2C | inactive |
| C(=C\c1nc2ccccc2[nH]1)/c1ccccc1 | inactive |
| Cc1ccc(S(=O)(=O)Nc2cc(C)c(O)cc2C)cc1 | inactive |
| Nc1[nH]c(N=NC(=O)c2ccc(F)cc2)c2ccccc12 | > 10 µM |
| COc1cc(/C=N/NC(=O)CNC(=O)c2ccncc2)ccc1O | inactive |
| C/C(=N\NC(=O)c1csc2ccccc12)c1ccc(O)cc1 | inactive |
| S=c1[nH]nc(-c2ccncc2)n1/N=C/C=C/c1ccccc1 | inactive |
| COc1ccc(/C=N/NC(=O)c2ccn[nH]2)cc1CSc1ccccn1 | inactive |
| Cc1ccc(S(=O)(=O)NNC(=O)c2ccc3ccccc3n2)cc1 | inactive |
| COc1ccc(OC)c(CNc2ccc3c(c2)nc(C)n3C)c1 | inactive |
| COc1cc(/C=N/NC(=O)c2cc(-c3ccc4c(c3)OCO4)n[nH]2)ccc1O | inactive |
| Cc1ccc(O)c(NC(=O)CCCC(=O)O)c1 | inactive |
| CNC(=O)c1cc(Nc2nnc(-c3ccc(O)cc3)c3ccccc23)ccc1OC | inactive |
| CC(c1ccc(F)cc1)n1c(-c2cccs2)n[nH]c1=S (configuration not stated) | inactive |
| C/C(=C\c1ccc(N)cc1)c1nc2ccccc2[nH]1 | 6.64 µM (active) |

| SMILES | AC50 |
| --- | --- |
| Brc1ccc(CN2CCN(c3ccccc3)CC2)o1 | inactive |
| Cc1cc(O)c(Sc2ncn[nH]2)cc1NS(=O)(=O)c1ccc(Cl)cc1 | inactive |
| CCN(CCCNS(=O)(=O)c1ccc2c(c1)CCN2C(C)=O)c1cccc(C)c1 | inactive |
| Cc1nc(C)c(/C(O)=C\c2nc3ccc([N+](=O)[O-])cc3oc2=O)o1 | inactive |
| O=C(CN1C(=O)CCC1=O)NNc1ccc2ccccc2c1 | 0.0915 µM (active) |
| COc1ccc(C(=O)N2CCCC(Nc3ccc(C)c(C)c3)C2)cc1 (configuration not stated) | inactive |
| O=Cc1ccc(O)c(O)c1 | inactive |
| Cc1ccc(CS(=O)Cc2ccc(C(=O)N3CCN(c4ccccc4)CC3)o2)cc1 (configuration not stated) | inactive |
| CC(=O)Nc1nc(C)c(-c2csc(Nc3ccc(O)cc3)n2)s1 | inactive |
| Nc1ncc(-c2ccccc2)c(-c2ccc(O)cc2O)n1 | inactive |
| N#Cc1ccc(CSc2nnc(NC(=O)c3ccc(=O)[nH]c3)s2)cc1 | inactive |
| O=C(NCCc1ccc(O)cc1)c1ccc(Cl)cc1 | inactive |
| CCN(CC)c1ccc(CNc2ccc3c(c2)ncn3CC)cc1 | inactive |
| O=C(NN=C1CCC(=NNC(=O)c2cccnc2)CC1)c1cccnc1 | 8.24 µM (active) |
| NC(=O)c1ccc(CSc2nc3ccccc3s2)cc1 | inactive |
| c1ccc(-c2cc(N3CCCCCC3)n[nH]2)cc1 | inactive |
| Nc1cccc(-c2cn3cccnc3n2)c1 | 4.52 µM (active) |
| Cc1cc(C(=O)NNc2ccccc2F)no1 | 8.51 µM (active) |
| COc1ccc(-c2csc(Nc3ccc(S(=O)(=O)Nc4cc(C)on4)cc3)n2)cc1 | inactive |
| COc1cc(/C=N/N=C2/NC(=O)C(c3ccccc3)S2)ccc1O (configuration not stated) | inactive |
| Cc1cc(C)nc(NNC(=O)c2ccccc2O)n1 | inactive |

Source: PubChem BioAssay AID540356 (Broad Institute, 2011)
